Each structure is given as a SMILES string. Counter-ions that a name gives are not always drawn. ± gives the standard deviation of the averaged measurements. In all, about 1,700 compounds were measured (“cell number in HSV-1-infected wells relative to infected DMSO wells (H2B-RFP signal)”: median about 100, highest 2% from about 140 on). The list comes from a sample in which the highest values are over-represented; it also holds similar structures and randomly drawn compounds.

The subject of the assay is A549 infected with HSV-1. As to the kind of experiment: cell number in HSV-1-infected wells relative to infected DMSO wells (H2B-RFP signal); higher = more surviving cells (uninfected or antiviral-protected wells give about 200%; low = toxicity). The settings on record: 10 µM; 48 h; MOI: 0.1. On the procedure:
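Selleck FDA-approved library (L1300) screened in duplicate at 10 µM on A549 H2B-mRuby cells in 384-well plates, infected with HSV-1 strain 17 YFP-ICP4 at MOI 0.1 one hour before drug addition. Imaged after 2 days at 37°C. Cell growth (H2B-RFP) and infection (ICP4-YFP) are expressed as % of DMSO-treated wells. Hits: growth >90% and infection <20% of DMSO.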
Regarding `C#Cc1cccc(Nc2ncnc3cc4c(cc23)OCCOCCOCCO4)c1` [Icotinib], the “cell number in HSV-1-infected wells” value worked out at 113 ± 1.4%.

As to `CCCCCCCCN=c1ccn(CCCCCCCCCCn2ccc(=NCCCCCCCC)cc2)cc1` [Octenidine Dihydrochloride], the “cell number in HSV-1-infected wells” value was found to be 14.6 ± 4.9%. Regarding `Nc1nc(O)c2ncn(CCC(CO)CO)c2n1` [Penciclovir], the “cell number in HSV-1-infected wells” value was determined as 205 ± 4.4%. In the case of `CC(=O)OCC(CCn1cnc2cnc(N)nc21)COC(C)=O` [Famciclovir], the “cell number in HSV-1-infected wells” value was found to be 104 ± 3.7%. With `OC[C@H]1O[C@@H](O[C@@H]2[C@@H](CO)OC(O)(CO)[C@H]2O)[C@H](O)[C@@H](O)[C@H]1O` (mixture of isomers) [Lactulose] the figure was 115 ± 1.3%; with `CN1CCC(OC(c2ccccc2)c2ccccc2)CC1` [Diphenylpyraline HCl], 98.9 ± 17%. The figure for `C(=C\c1ccccc1)/CN1CCN(C(c2ccccc2)c2ccccc2)CC1` [Cinnarizine] is 117 ± 4.5%; for `CN1CCN(C(c2ccccc2)c2ccccc2)CC1` [Cyclizine 2HCl] it is 153 ± 28%; for `C[N+](C)(C)CCO.O=C([O-])C(O)C(O)C(=O)O` (centres undefined) [Choline bitartrate] it is 124 ± 12%. The figure for `COc1cc(C2Oc3cc([C@H]4Oc5cc(O)cc(O)c5C(=O)[C@@H]4O)ccc3OC2CO)ccc1O` (some centres undefined) [Silibinin] is 95.4 ± 7%. For the molecule `C=C[C@@H]1C[C@]1(NC(=O)[C@@H]1C[C@@H](Oc2ncc(OC)c3ccc(Cl)cc23)CN1C(=O)[C@@H](NC(=O)OC(C)(C)C)C(C)(C)C)C(=O)NS(=O)(=O)C1CC1` [Asunaprevir], the “cell number in HSV-1-infected wells” value was 94.5 ± 22%. The figure for `CCCCc1nc(C)c(CC(=S)N(C)C)c(=O)n1Cc1ccc(-c2ccccc2-c2nnn[nH]2)cc1` [Fimasartan] is 88.2 ± 16%; for `Cc1cn(-c2cc(NC(=O)c3ccc(C)c(Nc4nccc(-c5cnccn5)n4)c3)cc(C(F)(F)F)c2)cn1` [Radotinib] it is 64.4 ± 25%; for `N[C@@H](Cc1c[nH]c2ccc(O)cc12)C(=O)O` [5-hydroxytryptophan (5-HTP)] it is 121 ± 13%. For `O=C(O)c1ccc(NC(=O)[C@H](Cc2ccc(O)cc2)NC(=O)c2ccccc2)cc1` [Bentiromide], the “cell number in HSV-1-infected wells” value is 101 ± 29%.

Take `C=C(c1ccc(C(=O)O)cc1)c1cc2c(cc1C)C(C)(C)CCC2(C)C` [Bexarotene]: the “cell number in HSV-1-infected wells” value was 85.7 ± 8.3%. The figure for `CC1(C)CCC(C)(C)c2cc(NC(=O)c3ccc(C(=O)O)cc3)ccc21` [Tamibarotene] is 143 ± 7.9%; for `CCN(CC)C(=O)N1CCN(C)CC1` [Diethylcarbamazine citrate] it is 89.5 ± 22%; for `NC(=NCCCCCCN=C(N)N=C(N)Nc1ccc(Cl)cc1)N=C(N)Nc1ccc(Cl)cc1` [Chlorhexidine?2HCl] it is 9.11 ± 0.6%. The figure for `O=c1[nH]c(=O)n([C@H]2C[C@H](O)[C@@H](CO)O2)cc1I` [Idoxuridine] is 175.6 ± 1.1%; for `Cc1cn([C@@H]2C[C@@H](O)[C@H](CO)O2)c(=O)[nH]c1=O` [Telbivudine] it is 102 ± 8.7%; for `Nc1ncn([C@@H]2O[C@H](CO)[C@@H](O)[C@H]2O)c(=O)n1` [Azacitidine] it is 98.3 ± 4.2%. Consider `Nc1ncn([C@H]2C[C@H](O)[C@@H](CO)O2)c(=O)n1` [Decitabine], for which the “cell number in HSV-1-infected wells” value worked out at 166 ± 12%. With `O=c1[nH]c(=O)n([C@H]2C[C@H](O)[C@@H](CO)O2)cc1F` [Floxuridine] the figure was 53.3 ± 3.6%. With `Nc1nc(Cl)nc2c1ncn2[C@H]1C[C@H](O)[C@@H](CO)O1` [Cladribine] the figure was 42.1 ± 4.5%. The figure for `CC[C@H](C)C(=O)O[C@H]1C[C@H](O)C=C2C=C[C@H](C)[C@H](CC[C@@H](O)C[C@@H](O)CC(=O)O)[C@H]21` [Pravastatin sodium] is 95.3 ± 16%; for `NC(=O)c1cn(Cc2c(F)cccc2F)nn1` [Rufinamide] it is 120 ± 12%. Consider `C[C@H]1CNCCCN1S(=O)(=O)c1cccc2cncc(F)c12` [Ripasudil (K-115) hydrochloride dihydrate], for which the “cell number in HSV-1-infected wells” value was determined as 114 ± 7%. As to `N#Cc1cc(-c2n[nH]c(-c3ccncc3)n2)ccn1` [Topiroxostat], the “cell number in HSV-1-infected wells” value was 111 ± 12%.

For `Cc1ncc([N+](=O)[O-])n1CC(C)O` (centres undefined) [Secnidazole], the “cell number in HSV-1-infected wells” value was 99.4 ± 14%. With `NS(=O)(=O)c1cc2c(cc1Cl)N=CNS2(=O)=O` [Chlorothiazide] the figure was 114 ± 25%; with `C1N2CN3CN1CN(C2)C3` [Methenamine], 124 ± 25%; with `COc1ccc2cc(CCC(C)=O)ccc2c1` [Nabumetone], 97.7 ± 6.2%. With `CN1CCN(CCCN2c3ccccc3Sc3ccc(Cl)cc32)CC1` [Prochlorperazine dimaleate salt] the figure was 124 ± 49%.

Regarding `CN1CCN(CCCN2c3ccccc3Sc3ccc(Cl)cc32)CC1` [Prochlorperazine Dimaleate], the “cell number in HSV-1-infected wells” value was 163 ± 4.8%. Turning to `CN1CCN(CCCN2c3ccccc3Sc3ccc(C(F)(F)F)cc32)CC1` [Trifluoperazine 2HCl], the “cell number in HSV-1-infected wells” value was determined as 57.5 ± 10%. As for `OCCN1CCN(CCCN2c3ccccc3Sc3ccc(Cl)cc32)CC1` [Perphenazine], the “cell number in HSV-1-infected wells” value is 86.76 ± 0.7%. The figure for `CC(C)C(=O)OCC(=O)[C@@]12O[C@H](C3CCCCC3)O[C@@H]1C[C@H]1[C@@H]3CCC4=CC(=O)C=C[C@]4(C)[C@H]3[C@@H](O)C[C@@]12C` [Ciclesonide] is 120 ± 13%. `Cc1onc(-c2c(Cl)cccc2Cl)c1C(=O)N[C@@H]1C(=O)N2[C@@H]1SC(C)(C)[C@@H]2C(=O)O` [Dicloxacillin Sodium]: the “cell number in HSV-1-infected wells” value came to 146 ± 32%.

Regarding `Cc1onc(-c2c(F)cccc2Cl)c1C(=O)N[C@@H]1C(=O)N2[C@@H]1SC(C)(C)[C@@H]2C(=O)O` [Flucloxacillin sodium], the “cell number in HSV-1-infected wells” value amounted to 111 ± 11%.

For the molecule `Cc1onc(-c2ccccc2Cl)c1C(=O)N[C@@H]1C(=O)N2[C@@H]1SC(C)(C)[C@@H]2C(=O)O` [Cloxacillin Sodium], the “cell number in HSV-1-infected wells” value worked out at 114 ± 15%. With `C[C@]12CC[C@@H]3c4ccc(O)cc4C[C@@H](CCCCCCCCC[S+]([O-])CCCC(F)(F)C(F)(F)F)[C@H]3[C@@H]1CC[C@@H]2O` (some centres undefined) [Fulvestrant] the figure was 74.6 ± 24%.

Regarding `C[C@@H](O)[C@H]1C(=O)N2C(C(=O)O)=C(S[C@@H]3CN[C@H](CNS(N)(=O)=O)C3)[C@H](C)[C@H]12` [Doripenem], the “cell number in HSV-1-infected wells” value was 124 ± 13%. The figure for `C[C@@H](O)[C@H]1C(=O)N2C(C(=O)O)=C(S[C@@H]3CN[C@H](CNS(N)(=O)=O)C3)[C@H](C)[C@H]12` [Doripenem Hydrate] is 98.3 ± 14%.
